Test results published in PubChem BioAssay (NCATS).
Results filed as inconclusive are left out. A call without a number means that no potency is given here. Calls of active or inactive are those of the source. Calls follow the shape of the dose curve; as a rule, active = well fitted cell-killing curve with a large enough effect; inconclusive = small, poorly fitted or top-dose-only effect; inactive = flat fitted curve, though single readings scatter.

Assay: qHTS of pediatric cancer cell lines to identify multiple opportunities for drug repurposing: Primary screen for BT-12 cells (AID 1347101); also: nearly all actives have a fitted effect of over 25% in size; also: potency is read from the fitted curve at half-maximal effect
Settings: BT-12 viability, CellTiter-Glo luminescence, 48 h; series mostly up to 57.3 µM
Summary of the method: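 Cells (500-1,000/well) rested 5 h, then received compounds for 48 h; metabolically active cells were measured by CellTiter-Glo luminescence. Final concentrations spanned up to 46 µM (MIPE, 11-point) or 0.59 nM-46 µM (NPC, 8-point) in primary screens, 11-point in follow-ups.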

| SMILES | Potency |
| --- | --- |
| C[C@]12CC[C@H](O)CC1=CC[C@@H]1[C@@H]2CC[C@]2(C)C(=O)CC[C@@H]12 | inactive |
| COc1cc(C[C@@H](C)N)c(OC)cc1Br | inactive |
| CCC1(CC)C(=O)NC(=O)NC1=O | inactive |
| CC[C@H](O)C(C[C@H](C)N(C)C)(c1ccccc1)c1ccccc1 | inactive |
| CN(C)C(=S)SSC(=S)N(C)C | 0.246 µM (active) |
| CCC(=O)OC1(c2ccccc2)CCN(C)CC1 | inactive |
| C[C@H]1C(=O)O[C@@H]2CCN3CC=C(COC(=O)[C@](C)(O)[C@]1(C)O)[C@H]23 | inactive |
| COP(=O)(OC)OC=C(Cl)Cl | inactive |
| COc1cc(N)c(Cl)cc1C(=O)NC1CN2CCC1CC2 (centres undefined) | inactive |
| CCN(Cc1ccc(Cl)nc1)/C(=C/[N+](=O)[O-])NC | inactive |
| CCN(CC)CCOC(=O)C(C)(c1ccccc1)c1ccccc1 | inactive |
| Cc1cccc(Cc2cnc[nH]2)c1C | inactive |
| Oc1c(Br)cc(Br)cc1Br | inactive |
| CN1C[C@@H](NS(=O)(=O)N(C)C)C[C@@H]2c3cccc4c3c(cn4C)C[C@H]21 | inactive |

Assay: qHTS of pediatric cancer cell lines to identify multiple opportunities for drug repurposing: Primary screen for Rh18 cells (AID 1347102); also: nearly all actives have a fitted effect of over 65% in size
Settings: Rh18 rhabdomyosarcoma viability, CellTiter-Glo luminescence, 48 h; series mostly up to 46 µM
Summary of the method: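 Cells (500-1,000/well) in growth media were settled 5 h at 37 degrees C, then given compounds for 48 h. Viability was read as CellTiter-Glo luminescence. Primary runs used MIPE at 11 points (0.78 nM-46 µM) and NPC at 8 points (0.59 nM-46 µM); follow-ups used 11 points.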

| SMILES | Potency |
| --- | --- |
| CN1CCC(N(Cc2ccccc2)c2ccccc2)CC1 | inactive |
| CCc1cc(OC)c(C[C@H](C)N)cc1OC | inactive |
| Cc1c(Cl)c(=O)oc2cc(OP(=O)(OCCCl)OCCCl)ccc12 | inactive |
| CCOC(=O)NC(O)C(Cl)(Cl)Cl (centres undefined) | inactive |
| CCCN(CCC)CCc1c[nH]c2ccccc12 | inactive |
| CC(C)[N+](C)(CCC(C(N)=O)(c1ccccc1)c1ccccc1)C(C)C | inactive |
| CCCCCCCCC(=O)NCc1ccc(O)c(OC)c1 | inactive |
| CNC(=O)NC(O)C(Cl)(Cl)Cl (centres undefined) | inactive |
| CCOC(=O)C1(c2ccccc2)CCN(CCc2ccc(N)cc2)CC1 | inactive |
| c1ccc2nc(N3CCNCC3)ccc2c1 | inactive |
| CC1N=C(N)OC1c1ccccc1 (centres undefined) | inactive |
| ClCCCN1CCN(c2cccc(Cl)c2)CC1 | inactive |
| C=CCOC(Cn1ccnc1)c1ccc(Cl)cc1Cl (centres undefined) | inactive |
| COc1ccc2[nH]cc(CCN(C(C)C)C(C)C)c2c1 | inactive |
| O=C1CN2CCOC2(c2ccccc2Cl)c2cc(Cl)ccc2N1 (centres undefined) | inactive |
| C[N+]1(CCC(C(N)=O)(c2ccccc2)c2ccccc2)CCCCC1 | inactive |
| CC[C@H]1C[C@H]2[C@@H]3CCC4=CC(=O)CC[C@@H]4[C@H]3CC[C@]2(C)[C@H]1O | inactive |
| CCOC(C(=O)OCCN(C)C)(c1ccccc1)c1ccccc1 | inactive |
| CC(C(O)c1ccccc1)N(C)C/C=C/c1ccccc1 (centres undefined) | inactive |
| C[C@]12CC[C@H](O)CC1=CC[C@@H]1[C@@H]2CC[C@]2(C)C(=O)CC[C@@H]12 | inactive |
| CCC1(CC)C(=O)NC(=O)NC1=O | inactive |
| CC[C@H](O)C(C[C@H](C)N(C)C)(c1ccccc1)c1ccccc1 | inactive |
| CCC(=O)OC1(c2ccccc2)CCN(C)CC1 | inactive |
| C[C@H]1C(=O)O[C@@H]2CCN3CC=C(COC(=O)[C@](C)(O)[C@]1(C)O)[C@H]23 | inactive |
| COP(=O)(OC)OC=C(Cl)Cl | inactive |
| COc1cc(N)c(Cl)cc1C(=O)NC1CN2CCC1CC2 (centres undefined) | inactive |
| CCN(Cc1ccc(Cl)nc1)/C(=C/[N+](=O)[O-])NC | inactive |
| CCN(CC)CCOC(=O)C(C)(c1ccccc1)c1ccccc1 | inactive |
| Cc1cccc(Cc2cnc[nH]2)c1C | inactive |
| Oc1c(Br)cc(Br)cc1Br | inactive |
